Many of the other results were omitted from the sample, so the strongest signals are more common in it than they were.
Tests used:
Assay in all cases: glycan array binding signal (z-score within array); higher = stronger binding
Conditions in all cases: glycan notation: IUPAC condensed, linker removed
[1] = molecular target: Fuc(a1-2)Gal(b1-3)[Fuc(a1-4)]GlcNAc(b1-2)Man(a1-3)[Fuc(a1-2)Gal(b1-3)[Fuc(a1-4)]GlcNAc(b1-2)Man(a1-6)]Man(b1-4)GlcNAc(b1-4)GlcNAc
How it was run: (§1)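 The binding signal is a Z-score computed within each array. Data were drawn from 3228 arrays in the Consortium for Functional Glycomics database, restricted to those with a known protein sequence. Scores were averaged over arrays of the same protein sequence at different concentrations or buffers, and over linkers, and negative values can be taken as non-binding.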

[2] = molecular target: Fuc(a1-2)[GalNAc(a1-3)]Gal(b1-4)GlcNAc
How it was run: as §1

[3] = molecular target: Fuc(a1-2)[GalNAc(a1-3)]Gal(b1-4)GlcNAc(b1-2)Man(a1-3)[GalNAc(a1-3)[Fuc(a1-2)]Gal(b1-4)GlcNAc(b1-2)Man(a1-6)]Man(b1-4)GlcNAc(b1-4)GlcNAc
How it was run: as §1

[4] = molecular target: Fuc(a1-3)[Gal(b1-4)]GlcNAc
How it was run: as §1

[5] = molecular target: Fuc(a1-3)[Gal(b1-4)]GlcNAc(b1-2)Man(a1-3)[Fuc(a1-3)[Gal(b1-4)]GlcNAc(b1-2)Man(a1-6)]Man(b1-4)GlcNAc(b1-4)GlcNAc
How it was run: as §1

[6] = molecular target: Fuc(a1-3)[Gal3S(b1-4)]GlcNAc
How it was run: as §1

[7] = molecular target: Fuc(a1-3)[GalNAc(b1-4)]GlcNAc
How it was run: as §1

[8] = molecular target: Gal(a1-3)Gal(b1-4)[Fuc(a1-3)]GlcNAc(b1-2)Man(a1-3)[Gal(a1-3)Gal(b1-4)[Fuc(a1-3)]GlcNAc(b1-2)Man(a1-6)]Man(b1-4)GlcNAc(b1-4)GlcNAc
How it was run: as §1

[9] = molecular target: Gal(b1-3)GalNAc(b1-4)Gal(b1-4)Glc
How it was run: as §1

[10] = molecular target: Gal(b1-3)GlcNAc(b1-2)Man(a1-3)[Gal(b1-3)GlcNAc(b1-2)Man(a1-6)]Man(b1-4)GlcNAc(b1-4)[Fuc(a1-6)]GlcNAc
How it was run: as §1

[11] = molecular target: Gal(b1-3)[Fuc(a1-4)]GlcNAc(b1-2)Man(a1-3)[Gal(b1-3)[Fuc(a1-4)]GlcNAc(b1-2)Man(a1-6)]Man(b1-4)GlcNAc(b1-4)[Fuc(a1-6)]GlcNAc
How it was run: as §1

[12] = molecular target: Gal(b1-4)GlcNAc(b1-2)[Gal(b1-4)GlcNAc(b1-4)]Man(a1-3)[Gal(b1-4)GlcNAc(b1-2)Man(a1-6)]Man(b1-4)GlcNAc(b1-4)GlcNAc
How it was run: as §1

Gal3S(b1-4)GlcNAc6S = molecular target: Gal3S(b1-4)GlcNAc6S
How it was run: as §1

Gal4S(b1-4)GlcNAc = molecular target: Gal4S(b1-4)GlcNAc
How it was run: as §1

[13] = molecular target: GlcNAc(b1-2)Man(a1-3)[GlcNAc(b1-2)Man(a1-6)]Man(b1-4)GlcNAc(b1-4)GlcNAc
How it was run: as §1

[14] = molecular target: GlcNAc(b1-4)GlcNAc(b1-4)GlcNAc(b1-4)GlcNAc(b1-4)GlcNAc
How it was run: as §1

Kdn(a2-3)Gal(b1-3)GlcNAc = molecular target: Kdn(a2-3)Gal(b1-3)GlcNAc
How it was run: as §1

[15] = molecular target: Neu5Ac(a2-3)Gal(b1-3)GalNAc(b1-3)Gal(a1-4)Gal(b1-4)Glc
How it was run: as §1

[16] = molecular target: Neu5Ac(a2-3)Gal(b1-4)GlcNAc(b1-6)[Neu5Ac(a2-3)Gal(b1-3)]GalNAc
How it was run: as §1

[17] = molecular target: Neu5Ac(a2-3)Gal(b1-4)[Fuc(a1-3)]GlcNAc(b1-3)Gal
How it was run: as §1

[18] = molecular target: Neu5Ac(a2-3)Gal(b1-4)[Fuc(a1-3)]GlcNAc(b1-3)Gal(b1-4)GlcNAc
How it was run: as §1

[19] = molecular target: Neu5Ac(a2-3)Gal(b1-4)[Fuc(a1-3)]GlcNAc6S
How it was run: as §1

[20] = molecular target: Neu5Ac(a2-3)Gal6S(b1-4)GlcNAc
How it was run: as §1

[21] = molecular target: Neu5Ac(a2-6)Gal(b1-4)GlcNAc6S
How it was run: as §1

[22] = molecular target: Neu5Ac(a2-8)Neu5Ac(a2-3)Gal(b1-4)Glc
How it was run: as §1

[23] = molecular target: Neu5Ac(a2-8)Neu5Ac(a2-8)Neu5Ac(a2-8)Neu5Ac(a2-3)[GalNAc(b1-4)]Gal(b1-4)Glc
How it was run: as §1

[24] = molecular target: Neu5Ac9Ac(a2-3)Gal(b1-3)GlcNAc
How it was run: as §1

[25] = molecular target: Neu5Gc(a2-3)Gal(b1-3)GlcNAc
How it was run: as §1

B1: CCL2 (Coprinopsis cinerea), B3GA02 (protein)
chain: MDSPAVTLSAGNYIIYNRVLSPRGEKLALTYPGRQRTPVTVSPLDGSSEQAWILRSYDSNSNTWTISPVGSPNSQIGWGAGNVPVVLPPNNYVWTLTLTSGGYNIQDGKRTVSWSLNNATAGEEVSIGADATFSGRWVIEKV
- glycan array binding signal (z-score) [1]: -0.067
- glycan array binding signal (z-score) [2]: -0.286
- glycan array binding signal (z-score) [3]: -0.269
- glycan array binding signal (z-score) [4]: 0.752
- glycan array binding signal (z-score) [5]: 3.53
- glycan array binding signal (z-score) [6]: -0.279
- glycan array binding signal (z-score) [7]: 4.84
- glycan array binding signal (z-score) [8]: 4.37
- glycan array binding signal (z-score) [9]: -0.293
- glycan array binding signal (z-score) [10]: -0.283
- glycan array binding signal (z-score) [11]: -0.19
- glycan array binding signal (z-score) [12]: -0.268
- glycan array binding signal (z-score) (Gal3S(b1-4)GlcNAc6S): -0.276
- glycan array binding signal (z-score) (Gal4S(b1-4)GlcNAc): -0.26
- glycan array binding signal (z-score) [13]: -0.257
- glycan array binding signal (z-score) [14]: -0.255
- glycan array binding signal (z-score) (Kdn(a2-3)Gal(b1-3)GlcNAc): -0.257
- glycan array binding signal (z-score) [15]: -0.278
- glycan array binding signal (z-score) [16]: -0.27
- glycan array binding signal (z-score) [17]: 5.39
- glycan array binding signal (z-score) [18]: 4.93
- glycan array binding signal (z-score) [19]: 4.45
- glycan array binding signal (z-score) [20]: 4.88
- glycan array binding signal (z-score) [21]: -0.205
- glycan array binding signal (z-score) [22]: -0.275
- glycan array binding signal (z-score) [23]: -0.286
- glycan array binding signal (z-score) [24]: -0.294
- glycan array binding signal (z-score) [25]: -0.282
